Whole data set: some 33,000 sequences, median “E-score (-0.5 to 0.5)” near -0.041, cut for the highest 2% near 0.37. Shown is part of a subset that was picked to be rich in the highest values.
molecular target: T1, Ecm22 (UniProt Q05958); test: PBM E-score (8-mer binding enrichment) (E-score (-0.5 to 0.5)); higher = stronger / more preferred TF binding; details: protein concentration: 200 nM; construct: GST-full length
T1 sequence: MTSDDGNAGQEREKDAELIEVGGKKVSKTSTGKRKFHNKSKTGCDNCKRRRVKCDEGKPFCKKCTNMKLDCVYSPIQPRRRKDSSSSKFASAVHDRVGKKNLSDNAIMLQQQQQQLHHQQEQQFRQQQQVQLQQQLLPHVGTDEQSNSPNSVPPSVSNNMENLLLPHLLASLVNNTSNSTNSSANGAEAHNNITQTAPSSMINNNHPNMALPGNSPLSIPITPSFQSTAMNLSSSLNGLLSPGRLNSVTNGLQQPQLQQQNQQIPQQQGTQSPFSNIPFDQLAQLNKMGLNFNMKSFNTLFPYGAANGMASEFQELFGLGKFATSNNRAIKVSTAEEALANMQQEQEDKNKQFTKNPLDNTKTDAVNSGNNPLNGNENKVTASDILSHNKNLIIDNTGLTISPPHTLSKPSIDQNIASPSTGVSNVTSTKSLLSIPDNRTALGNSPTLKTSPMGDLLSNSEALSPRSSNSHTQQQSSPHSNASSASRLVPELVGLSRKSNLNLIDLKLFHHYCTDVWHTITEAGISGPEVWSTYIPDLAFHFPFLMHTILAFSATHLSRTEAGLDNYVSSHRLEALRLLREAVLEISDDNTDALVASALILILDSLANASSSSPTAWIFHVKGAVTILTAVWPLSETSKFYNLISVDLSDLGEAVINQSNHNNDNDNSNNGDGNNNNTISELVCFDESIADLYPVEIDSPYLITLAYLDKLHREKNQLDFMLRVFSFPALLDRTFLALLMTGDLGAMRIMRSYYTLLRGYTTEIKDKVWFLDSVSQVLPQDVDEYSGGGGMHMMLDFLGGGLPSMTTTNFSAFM
Procedure, shortened: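 Masliner-normalised scans of fluorescent anti-GST signal were the basis for scoring. That signal came from GST-tagged yeast transcription factors applied at about 100-200 nM to double-stranded universal all-10-mer Agilent arrays on fresh or once-stripped slides. Each ungapped eight-base word, pooled with its reverse complement, received an E-score from the Universal PBM Analysis Suite.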

Sequence | PBM E-score
ACCCGTAC | 0.374
CGTTCCCA | 0.443
ATTGAGGA | -0.0867
CTGCAAAA | -0.0893
AACCCAGC | -0.207
ACGTATGA | 0.17
CTCGTTCA | 0.47
ACGCAGAT | 0.194
GTAACCTA | 0.00094
CGTACCTC | 0.435
ACTCGGTC | 0.229
CACGTCCG | -0.21
ACCCCCCT | -0.25
GTAACGAA | 0.306
CGTTCCAC | 0.405
ACGCAACG | 0.308
ACCACTGC | -0.25
GCGGTTAA | -0.0219
AGTGTTGA | -0.109
ATTCCGTA | 0.284
CTACGGAG | -0.0418
GCCCGTAA | 0.221

Sequence | PBM E-score
CTATCGTC | -0.0492
CGGTACAA | 0.214
CGTAAACG | 0.444
ACGAGGAG | 0.349
CCTGTACA | -0.174
TAAACGCA | 0.292
AAAGCCTG | -0.228
ATCCAAGC | -0.231
TAGTACCA | -0.124
CTCGCTTA | 0.41
AGTACACC | 0.0652
GCTACGGA | 0.232
GGTAACAC | -0.135
GAAACGAA | 0.414
ACGACGGA | 0.388
CCACGACA | -0.0411
ACGACCAG | 0.319
GGGGCTAC | -0.0133
TGTAAACA | -0.0145
CTAACCGA | 0.372
AGTACCTC | -0.19
CTCGACCA | -0.0786

Sequence | PBM E-score
GACCAGGC | -0.228
ACGGATAA | 0.159
ACCGTAGA | 0.0719
ACATACGC | 0.221
GATTTCCA | -0.146
CCGGTAAG | 0.0008
CGTTCCTC | 0.452
AGTGGAGA | -0.128
ACGACCAA | 0.371
ACGTTCTA | 0.0664
AGATCGTG | -0.0112
AGGAAGGG | -0.211
AGCGACAT | 0.214
ATTCGTAC | 0.468
TACGACCA | 0.449
ACTCGTTC | 0.466
CCCTTCTC | -0.218
AGTGTACC | -0.059
ATATAAAC | 0.212
TCACGAAA | -0.00573
AAAGCTCT | -0.258
TTAGGGAA | -0.0515

Sequence | PBM E-score
AAACGGGG | 0.361
AGAGACAT | -0.195
GCCTCGCA | 0.205
CTTTCGTA | 0.428
AAAGAAGT | -0.0866
CTGCACAA | -0.214
TCCTGAAA | -0.00548
GACGTAAC | -0.079
ACGAGGCC | 0.376
GACCCGTA | 0.24
ACACAGTA | -0.0309
GATCGTTA | 0.211
AAGAGGCT | -0.268
AGTTTGGC | -0.00953
ACTCGTCC | -0.139
CCACCAAA | -0.13
CCCGGCAC | -0.159
CCTCGTAA | 0.446
GACGTCTA | -0.23
GTCGCTAA | 0.289
ACGTATAC | 0.381
AGTTCCTC | -0.117

Sequence | PBM E-score
CGGCGCAG | -0.0964
CCAAACGG | 0.287
TACGGACA | 0.258
CGTACACG | 0.382
GCGAAGCA | 0.0616
CACGATGA | 0.19
AACGACAA | 0.41
TACCGCAA | 0.0649
ATAGTACG | 0.325
TAACGAAA | 0.296
GGAACGAA | 0.489
CTAAGGGA | 0.0248
CCTAAGTA | 0.0729
GCGTAAGA | 0.074
CACCGTAC | 0.4
ATGAACGG | 0.262
AATGTACG | 0.331
GAGAACGC | 0.117
ACGAGCGA | 0.409
GTCTACCA | -0.215
CTCGCAAG | 0.17

From the supplement of paper PMC3334620
